Only some compounds are listed: those with a hit (about 3.5% of all), similar ones and a draw of the others.
TEAD-YAP block: TEAD-YAP interaction inhibition, primary screen, TEAD-YAP interaction inhibitor project, luminescence, HEK-TIYL cells; TEAD-Gal4/YAP UAS-luciferase luminescence; inhibition, % at 9.12 µM; actives 1.4% (n = 640,000); AID 1259422, 2018; in the data active = inhibition above about 32%
MITF inh: MITF inhibitors, primary screen, biochemical, AlphaScreen, human. actives 0.91% (n = 650,000). AID 1259374, 2018. AlphaScreen MITF homodimerization, bead proximity signal. inhibition, % at 2.6 µM. Microphthalmia-associated transcription factor (Homo sapiens), O75030; in the data active = inhibition above about 50%
GPR151 ag: activators of human GPR151, primary screen, cell-based, PathHunter beta-arrestin, luminescence; PathHunter beta-arrestin GPR151 cells; G-protein coupled receptor 151 (Homo sapiens), Q8TDV0; actives 1% (n = 650,000); activation, % at 11.2 µM; in the data active = activation above about 4.9%
FBW7 activator: FBW7 E3 ligase activators, primary screen, biochemical, AlphaScreen, human. actives 0.13% (n = 650,000). normalized activity (activation), % at 26.1 µM. AlphaScreen FBW7–phospho-cyclin E peptide binding, activator screen. F-box/WD repeat-containing protein 7 (Homo sapiens), Q969H0; in the data active = normalized activity above about 1.9%;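 note: purified mutant Fbw7 with reduced substrate affinity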
GPR151 conf act: GPR151 activators, triplicate retest, confirmation, cell-based, PathHunter beta-arrestin, luminescence; activation, % at 11.2 µM; GPR151 PathHunter beta-arrestin cells, 90 min; % of EA-reagent control over plate median; 6,700 tested, under 10 active; shares compounds with GPR151 ag;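 active = mean percent activation across replicates above the confirmation screen cutoff of 4.91%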
GPR119 counter: GPR119 activators in beta-arrestin cells, counter-screen for GPR151 activator project, cell-based, PathHunter beta-arrestin, luminescence, triplicate; AID 1508611, 2020; actives 0.3% (n = 6,700); 90 min; 0 = compound-well median, 100 = enzyme-acceptor control; activation, % at 11.2 µM; shares compounds with GPR151 ag;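 active = mean percent activation in the counterscreen above 29.09%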;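 note: counterscreen on off-target GPR119 to flag nonselective hits from the GPR151 activator screen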
Target sequence (Q8TDV5 whole entry, looked up): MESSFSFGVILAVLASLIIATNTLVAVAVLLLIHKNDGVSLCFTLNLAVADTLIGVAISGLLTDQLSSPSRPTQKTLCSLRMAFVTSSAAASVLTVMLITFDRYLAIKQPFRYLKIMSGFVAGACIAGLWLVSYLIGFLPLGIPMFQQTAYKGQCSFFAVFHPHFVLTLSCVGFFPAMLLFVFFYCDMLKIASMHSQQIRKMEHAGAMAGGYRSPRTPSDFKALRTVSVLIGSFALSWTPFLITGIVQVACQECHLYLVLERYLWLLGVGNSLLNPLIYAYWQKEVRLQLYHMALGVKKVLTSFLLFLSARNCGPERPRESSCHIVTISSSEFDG
A number is an active result; . = inactive; / = not tested or not shown.

SMILES | TEAD-YAP block | MITF inh | GPR151 ag | FBW7 activator | GPR151 conf act | GPR119 counter
CCOC(=O)CCn1c(=O)c2c(nc3n(-c4ccccc4C)c(C)c(C)n23)n(C)c1=O | . | . | . | . | / | /
CCCCC[C@H](O)/C=C/[C@H]1C(=O)C[C@H](O)[C@@H]1CCCCCCC(=O)O | / | . | 9.7 | / | . | .
O=C(NC1CCCCC1O)c1ccccc1C(F)(F)F (stereo not given) | . | . | 9.2 | . | . | .
CCOc1c(Cl)cc(C(=O)O)cc1OC | . | . | 6.4 | . | . | .
O=C(Nc1ccc2c(c1)CN(C(=O)CSc1ncccn1)CC2)C1CCCO1 (stereo not given) | . | . | . | . | / | /
CC1CCCCN1C(=O)CSc1ncccc1-c1nc2ccccc2[nH]1 (stereo not given) | . | . | . | . | / | /
CCCCCC(=O)N/N=C/c1cccc(OC)c1 | . | . | 5.2 | . | . | .
COc1ccc(-n2cc(C(=O)NC3CCC(C)CC3)c3ccccc3c2=O)cc1 (stereo not given) | . | . | 5.0 | . | . | .
O=C(O)COc1ccc(NC(=O)C(c2ccccc2)c2ccccc2)cc1 | . | . | 4.9 | . | . | .
CC(C(=O)Nc1ccc(Br)cn1)N1Cc2ccccc2C1=O (stereo not given) | 85 | . | 7.2 | . | . | .
CC(NS(=O)(=O)c1ccc(OCC(=O)Nc2ccccc2)c(Cl)c1)c1ccccc1 (stereo not given) | . | . | 6.1 | . | . | .
O=c1[nH]c(Nc2nc3ccccc3o2)nc2ccc([N+](=O)[O-])cc12 | . | . | . | . | / | /
O=c1ccc(C(F)(F)F)cn1Cc1ccc(-c2noc(-c3ccccc3[N+](=O)[O-])n2)cc1 | . | . | . | . | / | /
CC[n+]1ccccc1/C=C/N(C(C)=O)c1ccccc1 | . | . | . | . | / | /
CCOC(=O)c1nn(-c2ccc(C)c(C)c2)cc1O | . | . | . | . | / | /
CC(=O)N1CCN(CCN=Cc2c(O)[nH]c(=O)[nH]c2=O)CC1 | . | . | . | . | / | /
Cc1cccc(N2N=C(c3ccccc3)CC2=O)c1C | . | . | 8.8 | . | . | .
CCc1ccc(OCCCC(=O)NCc2ccco2)cc1 | . | . | 6.6 | . | . | .
CCOCCOC(=O)c1ccc(NC(=O)COc2ccccc2)cc1 | . | . | 5.0 | . | . | .
COc1cccc(CN2CCN(C(=O)N3CCOCC3)[C@@H](C)C2)c1 | . | . | . | . | / | /
CCCCOC(=O)C1=C(C)N(C)C(=O)NC1c1ccccc1Cl (stereo not given) | . | . | 7.2 | . | . | .
O=C(Cn1cnc2ccccc21)NCCCN1CCOCC1 | . | . | 5.9 | . | . | .
CCOC(=O)c1ccc(SCC2CCCO2)c([N+](=O)[O-])c1 (stereo not given) | . | . | . | . | / | /
O=S(=O)(c1ccc2oc(-c3ccc(Cl)cc3)nc2c1)c1ccc2oc(-c3ccc(Cl)cc3)nc2c1 | . | . | 5.7 | . | . | .
Cc1cc2nc(C3CCN(CC(=O)N4CCCCCC4)CC3)[nH]c2cc1C | . | . | . | . | / | /
CCOc1ccccc1NC(=O)c1ccccc1NS(=O)(=O)c1ccccc1 | . | . | 5.9 | . | . | .
CCCCC1=CC2=C(c3ccco3)C(=O)C(C)(OC(=O)c3ccc(Cl)nc3)C(=O)C2=CO1 (stereo not given) | / | . | 6.5 | . | . | .
Cc1ccc(NC(=O)NNC(=O)C(C)(C)O)cc1C | . | . | . | . | / | /
CCNC(=O)CNS(=O)(=O)c1ccc(C)cc1 | . | . | 7.9 | . | . | .
O=S(=O)(c1ccc(F)c(Cl)c1)N1CCCC(N2CCOCC2)C1 (stereo not given) | . | . | 12 | . | . | .

High-throughput results: PubChem, The Scripps Research Institute Molecular Screening Center
